In all, about 1,400 compounds went through this assay and about 860 (61%) were called active. The set was probably picked from earlier hits. Not all results are given here. A number with no mark means an inactive call.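 How the source made its calls: active means inhibition reaching a set limit, 80% of the first screen's cutoff, at 20 µM in any replicate; inactive means the rest.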
biological target: DNA dC->dU-editing enzyme APOBEC-3A (Homo sapiens) (UniProt P31941); assay: APOBEC3A deaminase inhibitors, retest, confirmation, selectivity assay for APOBEC3G inhibitor project, biochemical, single concentration, fluorescence readout (AID 493151); details: recombinant A3A, ssDNA deaminase UDG fluorescence assay; at 20 µM; active compounds read high;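 further: plate controls were DMSO wells with A3A for no effect and wells lacking A3A enzyme for full effect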
Sequence (P31941 whole entry, looked up): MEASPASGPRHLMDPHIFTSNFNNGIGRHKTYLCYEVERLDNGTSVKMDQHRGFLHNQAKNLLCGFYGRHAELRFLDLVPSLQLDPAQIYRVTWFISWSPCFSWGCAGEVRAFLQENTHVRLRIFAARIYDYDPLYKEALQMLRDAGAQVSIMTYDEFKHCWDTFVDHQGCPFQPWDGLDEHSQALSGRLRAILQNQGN

Q: `Cc1ccc(CCCOC(=O)C[N+]2(C)CCCCC2)cc1` was tested. Which inhibition did it give?
A: 81.4% (active)

Q: How did the inhibition turn out when `COc1ccc(Cc2nnc(NC(=O)c3ccc(OC)cc3OC)s2)cc1` was run?
A: -9.68%

Q: How did the inhibition turn out when `CSc1nnc(-c2ccncc2)n1CCCN1CCCC1=O` was run?
A: 72.4% (active)

Q: How did the inhibition turn out when `O=C(CSc1nccc(=O)[nH]1)Nc1ccc(N2CCOCC2)c(Cl)c1` was run?
A: 18.1%

Q: With `CC(=O)Nc1ccc(NC(=O)C2CCCN(S(=O)(=O)c3ccc(Cl)cc3)C2)cc1` (centres undefined) as the molecule, how does the inhibition read?
A: -5.52%

Q: How did the inhibition turn out when `CCCCCCCC[n+]1cccc(C(=O)N2c3c(nc(N)[nH]c3=O)NC(C)C2C)c1` (centres undefined) was run?
A: 69.9% (active)

Q: With `C[N+]1(CC(O)COc2ccccc2)CCN(C(=O)c2ccc([N+](=O)[O-])cc2)CC1` (centres undefined) as the molecule, how does the inhibition read?
A: 74.8% (active)

Q: For `COc1ccc(CNc2nnnn2C)cc1`, which inhibition is on record?
A: -3.03%

Q: How did the inhibition turn out when `CC(C)c1ccc(/C=C2\NC(=O)NC2=O)cc1` was run?
A: 67.7% (active)

Q: How did the inhibition turn out when `N#Cc1ccccc1CN1C(=O)S/C(=C/c2cccn2-c2cccc(C(=O)O)c2)C1=O` was run?
A: 53.8% (active)

Q: Which inhibition does the source give for `CCN(CC)CCOC(=O)c1ccc(NC(=O)CNC(=O)c2ccccc2)cc1` here?
A: 2.53%

Q: For `COC(=O)C1=C(C)N(Cc2ccccc2)C(=NCCCOC(C)C)N[C@H]1c1ccccc1`, which inhibition is on record?
A: 77.1% (active)

Q: How did the inhibition turn out when `CC(Oc1ccc(F)cc1)C(=O)Nc1cc(S(=O)(=O)N2CCOCC2)ccc1N1CCN(C)CC1` (centres undefined) was run?
A: 55.2% (active)

Q: For `N#Cc1ccsc1NC(=O)CN1CCN(S(=O)(=O)c2cc(Cl)ccc2Cl)CC1`, which inhibition is on record?
A: 22.2%

Q: How did the inhibition turn out when `C[N+](C)(CCCCCC[N+](C)(C)CCCN1C(=O)c2cccc3cccc(c23)C1=O)CCCN1C(=O)c2cccc3cccc(c23)C1=O` was run?
A: 35.2% (active)

Q: How did the inhibition turn out when `CCN1C(=NCC(C)C)N[C@@H](CCc2ccccc2)[C@H](C(=O)NCC(C)C)[C@H]1C` was run?
A: 37.8% (active)

Q: `CC(C)CCOc1ccc(C(=O)C[N+]2(C)CCOCC2)cc1` was tested. Which inhibition did it give?
A: 95.7% (active)

Q: `COc1ccc(C)cc1NC(=O)CCCN1C(=O)NC(C)(C)C1=O` was tested. Which inhibition did it give?
A: 48.1% (active)

Q: For `O=C(CNC1CCCCC1)NCC1(c2ccccc2)CCCC1`, which inhibition is on record?
A: 29.8%

Q: Which inhibition does the source give for `CCCc1nc(-c2cc3cc(C)ccc3[nH]c2=O)no1` here?
A: 67.6% (active)

Q: Which inhibition does the source give for `COc1cccc(NC(C)=[N+](C)CCNS(=O)(=O)c2ccc(Cl)cc2)c1` here?
A: 29.4%

Q: For `O=C(COC(=O)c1cnc(Cl)c(Cl)c1)NCc1ccco1`, which inhibition is on record?
A: 19.3% (active)

Q: For `CCS(=O)(=O)c1ccc(-c2cccc(NC(=O)c3ccc(Br)o3)c2)nn1`, which inhibition is on record?
A: -5.47%

Q: `Cc1ccc(C(=O)N/N=C\c2cc(Br)c(Br)o2)cn1` was tested. Which inhibition did it give?
A: 15.2% (active)

Q: `CC(=O)Nc1ccc(Nc2cc(C)nc(Nc3ccc(NC(C)=O)cc3)n2)cc1` was tested. Which inhibition did it give?
A: 48.6% (active)

Q: With `COc1ccccc1-c1noc(CSc2nc(C)cc(=O)[nH]2)n1` as the molecule, how does the inhibition read?
A: 36.8% (active)

Q: How did the inhibition turn out when `Cc1cc2c(cc1C)[n+](C)cn2CC(O)COCC1CC=CCC1` (centres undefined) was run?
A: 73.1% (active)

Q: Which inhibition does the source give for `CC1(C)CC(N2CCN(C(c3ccccc3)c3ccccc3)CC2)=CC(=[N+]2CCCCC2)C1` here?
A: 58.7% (active)

Q: Which inhibition does the source give for `NS(=O)(=O)c1cc(C(=O)OCC(=O)NNC(=O)c2ccccc2)ccc1Cl` here?
A: 8.76%

Q: How did the inhibition turn out when `COCCCn1c(Cc2csc(Nc3cccc(Cl)c3)n2)nnc1SCC(=O)OC1CCCCC1` was run?
A: 72.2% (active)

Q: `COc1cc(/C=N\Nc2ccc([N+](=O)[O-])cn2)ccc1OCC(=O)O` was tested. Which inhibition did it give?
A: 37.7% (active)

Q: How did the inhibition turn out when `O=C(Nc1cccc(-c2nc3ccccc3[nH]2)c1)c1ccc(C(=O)Nc2cccc(-c3nc4ccccc4[nH]3)c2)cc1` was run?
A: 6.82%

Q: Which inhibition does the source give for `CCN1C(=NCc2ccc(OC)cc2)N[C@@H](CCc2ccccc2)[C@H](C(=O)NCc2ccc(OC)cc2)[C@H]1C` here?
A: 32.8% (active)

Q: For `N#Cc1ncc(C(F)(F)F)cc1Oc1cccnc1`, which inhibition is on record?
A: -4.78%

Q: How did the inhibition turn out when `CCNC(=O)COC(=O)CCNC(=O)c1cccc(C)c1` was run?
A: 25.7% (active)

Q: How did the inhibition turn out when `O=C(CSc1nc2ccccc2c(=O)[nH]1)Nc1nc(-c2ccc(Br)cc2)cs1` was run?
A: 42.3% (active)

Q: `O=C(N/N=C\c1cccnc1)c1cc(-c2ccccc2)nc2c(Cl)cccc12` was tested. Which inhibition did it give?
A: -3%

Q: With `C=CC1=C(C(=O)O)N2C(=O)[C@@H](NC(=O)/C(=N/OCC(=O)O)c3csc(N)n3)[C@H]2SC1` as the molecule, how does the inhibition read?
A: 76.3% (active)

Q: With `CCn1c(SCC(=O)Nc2cccc(F)c2)nnc1-c1cc2cc(Br)ccc2o1` as the molecule, how does the inhibition read?
A: 68.4% (active)

Q: `Cc1cc(/C=N/NC(=O)CC2(C)OCCO2)c(C)n1-c1ccc(Cl)c(Cl)c1` was tested. Which inhibition did it give?
A: 0.39%

Q: With `COc1ccc(CCNC(=O)COC(=O)/C=C/c2cccs2)cc1OC` as the molecule, how does the inhibition read?
A: -7.13%

Q: `CC(/C=C/c1ccccc1)=N\NC(=O)C1CC1(C)c1ccccc1` (centres undefined) was tested. Which inhibition did it give?
A: -0.43%

Q: For `Cc1csc(SCC(=O)Nc2sccc2C#N)n1`, which inhibition is on record?
A: 0.02%

Q: How did the inhibition turn out when `CCCCNC(=O)CSc1nc2ccc(NC(=O)CSc3nnc(N)s3)cc2s1` was run?
A: 49.7% (active)

Q: Which inhibition does the source give for `COC(=O)C[n+]1cccc2ccccc21` here?
A: 67.4% (active)

Q: Which inhibition does the source give for `CCN(CC)CCCNC(=O)CCn1nc(-c2ccc(Cl)cc2)ccc1=O` here?
A: -4.91%

Q: For `CC[n+]1cc(C)ccc1/C=C/c1ccc(N(C)C)cc1`, which inhibition is on record?
A: 58.4% (active)

Q: Which inhibition does the source give for `CC1(C)Oc2ccc3ccc(=O)oc3c2/C(=C/NCCO)C1=O` here?
A: 71.5% (active)

Q: `C[n+]1ccc(C(=O)NCc2ccccc2)cc1` was tested. Which inhibition did it give?
A: 63% (active)

Q: Which inhibition does the source give for `C[N+](C)(C)CCNC(=O)c1cc[n+](Cc2ccccc2)c(/C=N/O)c1` here?
A: 52.7% (active)

Q: `Cc1nnc(N/N=C/c2ccccn2)[nH]c1=O` was tested. Which inhibition did it give?
A: -1.88%

Q: With `S=C(Nc1cccnc1)Nc1ccccn1` as the molecule, how does the inhibition read?
A: -2%

Q: How did the inhibition turn out when `CCN1C(=NCCc2cccnc2)N[C@@H](c2ccccc2)[C@H](C(=O)OC)[C@H]1C` was run?
A: 61.1% (active)

Q: For `COc1ccc2[nH]c(=O)c(-c3noc(-c4ccc(F)cc4)n3)cc2c1`, which inhibition is on record?
A: 5.11%

Q: Which inhibition does the source give for `O=C(c1ccc(CS(=O)(=O)c2ccccc2)o1)N1CCN(c2ccccc2)CC1` here?
A: 31.7% (active)

Q: How did the inhibition turn out when `CNc1ccc([N+](=O)[O-])cc1C(=O)O` was run?
A: 0.63%

Q: For `CCOC(=O)c1ccc(NC(=O)CSc2ncccn2)cc1`, which inhibition is on record?
A: 59% (active)

Q: For `CC1=NN(C(=O)CCc2ccccc2O)C(O)(C(F)(F)F)C1` (centres undefined), which inhibition is on record?
A: 21.4%

Q: Which inhibition does the source give for `CS(=O)(=O)c1ccc2c(c1)SC1=NC(=O)/C(=C/c3ccco3)C(=N)N12` here?
A: 33.9% (active)

Q: With `CSc1nnc(SCc2nc3sc(C(=O)O)c(C)c3c(=O)[nH]2)s1` as the molecule, how does the inhibition read?
A: 68.9% (active)

Q: With `COc1ccc(NC(=O)CN(C)C(=O)/C=C/c2cn(Cc3ccccc3)nc2-c2cccnc2)cc1` as the molecule, how does the inhibition read?
A: 30.7%

Q: How did the inhibition turn out when `COc1ccc(Br)cc1CN(C)C(=O)C1CC(=O)N(C2CCCC2)C1` (centres undefined) was run?
A: 27.6% (active)

Q: Which inhibition does the source give for `Cc1ccc(C2=C/C(=C\c3cccnc3)C(=O)O2)cc1` here?
A: 19.7%

Q: With `Cc1snc(SCc2c(F)cccc2Cl)c1C#N` as the molecule, how does the inhibition read?
A: 30.3%

Q: `CCCN1C2=C(C(=O)CCC2)C(c2ccc(O)c(Br)c2)C2=C1CCCC2=O` was tested. Which inhibition did it give?
A: -5.86%

Q: Which inhibition does the source give for `COc1ccccc1CCNC(=O)C1CCN(C(=O)/C=C/c2ccccc2)CC1` here?
A: 36.9% (active)

Q: With `C[N+]1(CCNC(=O)/C=N/O)CCCCC1` as the molecule, how does the inhibition read?
A: 73.9% (active)

Q: With `CC[n+]1c(C)n(-c2ccccc2)c2ccc(NC(C)=O)cc21` as the molecule, how does the inhibition read?
A: 73.8% (active)

Q: For `O=C1c2oc3ccccc3c(=O)c2C(c2cccc(O)c2)N1c1ccccn1` (centres undefined), which inhibition is on record?
A: -9.88%

Reference: PubChem BioAssay AID493151 (Sanford-Burnham Center for Chemical Genomics, 2011)
